Inconclusive results are not listed. Where a structure was tested more than once in an assay, its records may differ in their call. Calls of active or inactive are those of the source. The calls were made as follows, unless noted: active = hit-call score of the fitted dose curve at least 0.9, where 1 is the maximum; inconclusive = response in the unintended direction; inactive = score below 0.9.
Experiments:
[1] = target: Aryl hydrocarbon receptor (Homo sapiens) (UniProt P35869); assay: ATG_Ahr_CIS: Attagene CIS-FACTORIAL HepG2 Assay for human Aryl Hydrocarbon Receptor (Ahr) (AID 2282930; active = hit-call score of the fitted dose curve at least 0.9, where 1 is the maximum; inactive = score below 0.9); conditions: HepG2 AhR cis-factorial reporter transcription; actives raise or lower the signal
Procedure, shortened: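 Read-out: reporter mRNA quantified by RT-PCR with fluorescent primer extension and capillary electrophoresis. Human HepG2 liver cells carried transfected cis-promoter reporter units and were exposed to chemical for 24 h; gain or loss fitted relative to DMSO.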

[2] = target: Estrogen receptor beta (Homo sapiens) (UniProt Q92731); assay: OT_ER_ERbERb_0480: Odyssey Thera (OT) 8-hour HEK293T Protein-Complementation Assay for Estrogen Receptor-beta/-beta Homodimer (AID 2283357);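 also: active means signal gain over DMSO baseline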
Procedure, shortened: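 Homodimerization of ER-beta LBD measured by protein-fragment complementation in HEK293T; 8 h dosing; fixed, Draq5 counterstain; fluorescence intensity gain over DMSO baseline, positive fitting direction; laser scanning cytometry.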

[3] = target: Estrogen receptor beta (Homo sapiens) (UniProt Q92731); assay: OT_ER_ERbERb_1440: Odyssey Thera (OT) 24-hour HEK293T Protein-Complementation Assay for Estrogen Receptor-beta/-beta Homodimer (AID 2283380);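 also: scored as signal increase over DMSO baseline for both agonists and antagonists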
Procedure, shortened: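 HEK293T cells stably expressing ER beta LBD (aa 310-547) homodimer fragment-complementation reporter, dosed 24 h. Cells formaldehyde-fixed, Draq5-stained; gain in nuclear (agonist) or nuclear plus cytoplasmic (antagonist) fluorescence versus DMSO read by laser scanning cytometry.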

[4] = target: Retinoic acid receptor RXR-alpha (Homo sapiens) (UniProt P19793); assay: OT_NURR1_NURR1RXRa_1440: Odyssey Thera (OT) 24-hour HEK293T Protein Complementation Assay for Nurr1/retinoid X receptor (RXR) (AID 2283386)
Procedure, shortened: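 Fluorescence PCA read-out; HEK293T; 24 h post-dose; bait/prey fused to reporter fragments; gain-of-signal fit vs DMSO negative control.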

[5] = target: Peroxisome proliferator-activated receptor gamma (Homo sapiens) (UniProt P37231); assay: OT_PPARg_PPARgSRC1_0480: Odyssey Thera (OT) 8-hour Protein-Complementation Assay for Peroxisome Proliferator-activated Receptor Gamma / SRC-1 Co-activator (AID 2283387);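 also: nuclear to cytoplasmic split Venus YFP fluorescence ratio reporting PPARg SRC-1 interaction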
Procedure, shortened: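 Protein-fragment complementation of split Venus YFP reports PPARg/SRC-1 interaction in HEK293T (transfected 48 h before treatment), exposed 8 h. Readout: N/C fluorescence ratio at 488 nm from imaging, Draq5 for segmentation, positive fit relative to DMSO.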

[6] = target: Peroxisome proliferator-activated receptor gamma (Homo sapiens) (UniProt P37231); assay: OT_PPARg_PPARgSRC1_1440: Odyssey Thera (OT) 24-hour Protein-Complementation Assay for Peroxisome Proliferator-activated Receptor Gamma/ SRC-1 Co-activator (AID 2283388);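 also: nuclear to cytoplasmic ratio of reconstituted Venus YFP fluorescence in fixed imaged cells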
Procedure, shortened: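 Readout: nuclear-to-cytoplasmic 488 nm fluorescence ratio, ≥350 cells per image, 8 images per well, after 24 h compound exposure of HEK293T expressing PPARg/SRC-1 split-YFP fusions. Activity fitted in positive direction against DMSO.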

[7] = ACEA_AR_agonist_AUC_viability: ACEA Biosciences xCELLigence Real-Time Cell Analysis on Androgen Receptor Agonism for Viability (AID 2283775)
Procedure, shortened: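 Viability endpoint from xCELLigence impedance in 22Rv1 prostate cells at 80 h. Eight-point series, 100 uM maximum final.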

[8] = ACEA_AR_antagonist_AUC_viability: ACEA Biosciences xCELLigence Real-Time Cell Analysis on Androgen Receptor Antagonism for Viability (AID 2283776);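 also: 22Rv1 human prostate cancer cells growing on impedance electrode plates; area under impedance growth curve at 80 h after dosing as viability; hits lower the growth signal relative to DMSO meaning cytotoxicity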
Procedure, shortened: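 Impedance read-out (RT-CES): area under growth curve at 80 h post-dose, loss of signal scored vs DMSO baseline. 22Rv1 cells; 8-pt 1:4 series, top 100 uM final, ≤0.5% DMSO; biological duplicate.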

[9] = ATG_M_19_TRANS: Attagene TRANS-FACTORIAL HepG2 Assay for M19 Transcription Factor (Internal Marker) (AID 2282974); conditions: HepG2 Attagene TRANS-FACTORIAL M19 internal marker reporter
Procedure, shortened: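 Measured here: internal-marker reporter transcript from HepG2 cells transfected with MRTUs, harvested at 24 h. cDNA PCR products were 6-FAM labelled by primer extension, cut with HpaI for 2 h at 37 C, and resolved by CE.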

[10] = target: Estrogen-related receptor gamma (Homo sapiens) (UniProt P62508); assay: ATG_ERRg_TRANS: Attagene TRANS-FACTORIAL HepG2 Assay for human Estrogen-Related Receptor gamma (ERRg) (AID 2282977); conditions: HepG2 Attagene TRANS reporter, ERRg transactivation;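 also: hits increase reporter signal over DMSO so potencies reflect activators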
Procedure, shortened: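 Readout: fluorescent reporter-mRNA fragments resolved by capillary electrophoresis after RT-PCR and HpaI cut. Cells: transiently transfected HepG2 carrying GAL4-UAS reporters driven by exogenous NR-Gal4 chimeras, dosed 24 h. Activity fitted upward relative to DMSO baseline.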

[11] = target: human Retinoic Acid Receptor gamma (RARg), RARG (gene 5916) (UniProt P13631); assay: ATG_RARg_TRANS: Attagene TRANS-FACTORIAL HepG2 Assay for human Retinoic Acid Receptor gamma (RARg) (AID 2283009)
Procedure, shortened: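 Readout: reporter transcript levels via RT-PCR, 6-FAM primer-extension labelling, HpaI digestion and capillary electrophoresis. Cells: HepG2 carrying transfected RARg-GAL4 chimera plus UAS reporter set. Dosing 24 h; DMSO negative control.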

[12] = target: Bile acid receptor (Homo sapiens) (UniProt Q96RI1); assay: ATG_FXR_TRANS: Attagene TRANS-FACTORIAL HepG2 Assay for Farnesoid X Receptor (FXR) (AID 2282979); conditions: HepG2 Attagene TRANS FXR-GAL4 reporter transcription;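 also: hits raise reporter mRNA above DMSO so AC50 marks FXR activation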
Procedure, shortened: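 Read-out: fluorescent reporter transcripts quantified by capillary electrophoresis after RT-PCR of total RNA. Source cells were HepG2 transiently carrying chimeric NR-GAL4 plus GAL4-UAS reporter units, dosed 24 h. Activity fitted upward relative to DMSO baseline.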

[13] = ATG_ERE_CIS: Attagene CIS-FACTORIAL HepG2 Assay for Estrogen Response Element (ERE) (AID 2282940; active = hit-call score of the fitted dose curve at least 0.9, where 1 is the maximum; inactive = score below 0.9); conditions: HepG2 ERE cis-reporter, Attagene RNA transcript; actives raise or lower the signal
Procedure, shortened: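 Readout: reporter mRNA induction by RT-PCR, FAM-labelled primer extension, HpaI digestion and capillary electrophoresis, 24 h after dosing transfected HepG2 cells. Endogenous transcription factors act on cis-element-regulated reporters. Gain or loss fitted against DMSO.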

[14] = target: human Peroxisome Proliferator-activated Receptor delta (PPARd), PPARD (gene 5467) (UniProt Q03181); assay: ATG_PPARd_TRANS: Attagene TRANS-FACTORIAL HepG2 Assay for human Peroxisome Proliferator-activated Receptor delta (PPARd) (AID 2283002)
Procedure, shortened: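 Read-out: reporter mRNA induction, quantified by fluorescent RT-PCR products resolved by capillary electrophoresis. Human HepG2 liver cells carried transiently transfected Gal4-UAS reporter constructs with chimeric NR-Gal4 fusions. Cells were dosed for 24 h; DMSO served as baseline.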

[15] = read-out: Human Leukocyte Antigen - DR isotype (HLADR), HLA-DRA (gene 3122); assay: BSK_3C_HLADR: BioMAP Diversity Plus: 3C Assay for Human Leukocyte Antigen - DR isotype (HLADR) Biomarker Activity (AID 2283019; active = hit-call score of the fitted dose curve at least 0.9, where 1 is the maximum; inactive = score below 0.9;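 also: ELISA of cell-surface HLA-DR on HUVEC 24 h after dosing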); conditions: primary human endothelial cells (HUVEC); actives raise or lower the signal
Procedure, shortened: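 HUVEC, 3C stimulation, 24 h post-dose; HLA-DR by ELISA; bidirectional curve fit vs DMSO baseline; gain or loss of signal scored.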

[16] = read-out: Pselectin, SELP (gene 6403); assay: BSK_4H_Pselectin: BioMAP Diversity Plus: 4H Assay for Pselectin Biomarker Activity (AID 2283026; active = hit-call score of the fitted dose curve at least 0.9, where 1 is the maximum; inactive = score below 0.9); conditions: primary human endothelial cells (HUVEC); actives raise or lower the signal
Procedure, shortened: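 HUVEC, 24 h chemical exposure; P-selectin read by ELISA. Bidirectional curve fit vs DMSO baseline; gain or loss of signal scored.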

[17] = read-out: serum amyloid A (SAA), SAA1 (gene 6288); assay: BSK_CASM3C_SAA: BioMAP Diversity Plus: CASM3C Assay for serum amyloid A (SAA) Biomarker Activity (AID 2283049; active = hit-call score of the fitted dose curve at least 0.9, where 1 is the maximum; inactive = score below 0.9;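 also: SAA protein level quantified by ELISA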); conditions: primary human coronary artery smooth muscle cells; actives raise or lower the signal
[18] = read-out: Vascular cell adhesion molecule 1 (VCAM1), VCAM1 (gene 7412); assay: BSK_CASM3C_VCAM1: BioMAP Diversity Plus: CASM3C Assay for Vascular cell adhesion molecule 1 (VCAM1) Biomarker Activity (AID 2283055; active = hit-call score of the fitted dose curve at least 0.9, where 1 is the maximum; inactive = score below 0.9;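 also: VCAM-1 protein level quantified by ELISA on the cells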); conditions: primary human coronary artery smooth muscle cells; actives raise or lower the signal
[19] = BSK_SAg_PBMCCytotoxicity: PBMC Cytotoxicity Assessment in the BioMAP Diversity Plus: SAg Assay (AID 2283093; active = hit-call score of the fitted dose curve at least 0.9, where 1 is the maximum; inactive = score below 0.9;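 also: fitted both ways against DMSO so a hit may be loss or gain of signal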;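 as to AC50: PBMC superantigen activated with SEB plus TSST-1 one hour after compound addition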); conditions: primary human HUVEC with PBMC
Procedure, shortened: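 PBMC viability by Alamar Blue reduction, fluorescence read at 546/580 nm after 6 h dye exposure. Cells were dosed 1 h before SEB plus TSST-1 activation (20 ng/mL final each), then held 90 h; endothelial/PBMC human co-culture.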

[20] = CCTE_Harrill_HTTr_CellCount_MCF7: CCTE's Cell Proliferation Assessment for the High-Throughput Transcriptomics (HTTr) Platform, Harrill Lab (AID 2284012);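 also: count of Hoechst-stained nuclei per well by high-content imaging in MCF-7 cells; cells exposed to compound for six hours; intended direction is loss of nuclei count meaning fewer cells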
Procedure, shortened: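 Readout: Hoechst nuclear count by high-content imaging. MCF-7, 8-point dilution series, 6 h exposure. Bidirectional fit vs DMSO baseline.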

Measured: AC50

Sequence of Bile acid receptor (Homo sapiens) (Q96RI1 whole entry, looked up, the tested form may be a part): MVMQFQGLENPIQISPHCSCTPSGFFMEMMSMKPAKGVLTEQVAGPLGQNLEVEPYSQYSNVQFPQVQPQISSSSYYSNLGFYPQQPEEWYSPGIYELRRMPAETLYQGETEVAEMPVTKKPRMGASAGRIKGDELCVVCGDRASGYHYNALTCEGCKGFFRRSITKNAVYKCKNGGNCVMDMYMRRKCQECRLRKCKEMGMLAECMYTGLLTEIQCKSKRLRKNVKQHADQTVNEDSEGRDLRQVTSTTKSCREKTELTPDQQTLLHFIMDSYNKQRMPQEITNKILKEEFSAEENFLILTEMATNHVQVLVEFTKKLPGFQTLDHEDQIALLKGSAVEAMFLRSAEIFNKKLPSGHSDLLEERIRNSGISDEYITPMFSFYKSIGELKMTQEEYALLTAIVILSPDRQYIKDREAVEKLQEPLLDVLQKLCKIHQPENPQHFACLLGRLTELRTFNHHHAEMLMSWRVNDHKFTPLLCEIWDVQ
Sequence of Retinoic acid receptor RXR-alpha (Homo sapiens) (P19793 whole entry, looked up, the tested form may be a part): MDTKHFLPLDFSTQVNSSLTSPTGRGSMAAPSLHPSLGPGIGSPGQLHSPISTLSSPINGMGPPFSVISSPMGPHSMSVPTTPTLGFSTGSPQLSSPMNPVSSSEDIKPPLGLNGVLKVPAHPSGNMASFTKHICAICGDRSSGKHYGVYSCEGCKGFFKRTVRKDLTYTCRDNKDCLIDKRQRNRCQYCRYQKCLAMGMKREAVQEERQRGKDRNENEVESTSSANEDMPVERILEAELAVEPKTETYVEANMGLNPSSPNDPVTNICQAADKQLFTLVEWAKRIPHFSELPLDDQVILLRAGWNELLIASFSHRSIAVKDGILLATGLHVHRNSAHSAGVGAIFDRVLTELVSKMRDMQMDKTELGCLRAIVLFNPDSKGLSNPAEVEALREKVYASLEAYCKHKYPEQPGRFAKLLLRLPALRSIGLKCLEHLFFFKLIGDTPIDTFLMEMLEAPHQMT
Sequence of human Retinoic Acid Receptor gamma (RARg), RARG (gene 5916) (P13631 whole entry, looked up, the tested form may be a part): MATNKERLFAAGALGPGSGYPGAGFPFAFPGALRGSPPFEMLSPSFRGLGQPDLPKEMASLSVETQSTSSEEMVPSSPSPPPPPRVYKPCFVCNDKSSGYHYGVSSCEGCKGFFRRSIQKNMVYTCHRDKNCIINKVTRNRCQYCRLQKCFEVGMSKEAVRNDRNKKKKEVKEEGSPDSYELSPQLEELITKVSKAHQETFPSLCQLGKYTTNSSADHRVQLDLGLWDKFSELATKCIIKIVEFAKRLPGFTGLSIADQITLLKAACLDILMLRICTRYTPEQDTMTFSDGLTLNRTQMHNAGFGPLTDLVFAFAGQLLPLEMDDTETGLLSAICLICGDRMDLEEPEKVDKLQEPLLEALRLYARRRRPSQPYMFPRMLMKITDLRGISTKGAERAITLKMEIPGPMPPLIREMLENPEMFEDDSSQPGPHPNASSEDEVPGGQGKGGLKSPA
Sequence of Aryl hydrocarbon receptor (Homo sapiens) (P35869 whole entry, looked up): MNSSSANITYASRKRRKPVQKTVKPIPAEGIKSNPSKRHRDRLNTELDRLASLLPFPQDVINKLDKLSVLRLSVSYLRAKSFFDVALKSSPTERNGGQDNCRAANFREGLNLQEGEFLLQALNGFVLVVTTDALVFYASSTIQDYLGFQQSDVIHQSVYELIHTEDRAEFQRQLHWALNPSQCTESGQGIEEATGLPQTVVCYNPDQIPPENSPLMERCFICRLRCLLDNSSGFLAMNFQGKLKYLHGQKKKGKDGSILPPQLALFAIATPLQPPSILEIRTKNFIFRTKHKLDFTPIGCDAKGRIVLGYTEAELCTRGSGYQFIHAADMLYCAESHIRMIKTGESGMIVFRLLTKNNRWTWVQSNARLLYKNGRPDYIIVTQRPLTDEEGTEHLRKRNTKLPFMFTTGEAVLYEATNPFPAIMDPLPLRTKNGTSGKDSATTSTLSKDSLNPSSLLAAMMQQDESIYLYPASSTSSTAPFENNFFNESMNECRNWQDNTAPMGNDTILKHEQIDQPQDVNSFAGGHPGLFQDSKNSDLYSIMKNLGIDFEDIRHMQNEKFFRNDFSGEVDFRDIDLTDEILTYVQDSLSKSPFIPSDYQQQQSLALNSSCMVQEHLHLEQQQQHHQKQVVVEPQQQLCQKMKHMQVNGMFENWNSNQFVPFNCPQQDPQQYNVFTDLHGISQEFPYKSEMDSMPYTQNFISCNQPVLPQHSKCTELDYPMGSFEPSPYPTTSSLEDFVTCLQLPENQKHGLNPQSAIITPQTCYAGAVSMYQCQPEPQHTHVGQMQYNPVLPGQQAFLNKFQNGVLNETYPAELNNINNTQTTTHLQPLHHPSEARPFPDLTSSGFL
Sequence of human Peroxisome Proliferator-activated Receptor delta (PPARd), PPARD (gene 5467) (Q03181 whole entry, looked up, the tested form may be a part): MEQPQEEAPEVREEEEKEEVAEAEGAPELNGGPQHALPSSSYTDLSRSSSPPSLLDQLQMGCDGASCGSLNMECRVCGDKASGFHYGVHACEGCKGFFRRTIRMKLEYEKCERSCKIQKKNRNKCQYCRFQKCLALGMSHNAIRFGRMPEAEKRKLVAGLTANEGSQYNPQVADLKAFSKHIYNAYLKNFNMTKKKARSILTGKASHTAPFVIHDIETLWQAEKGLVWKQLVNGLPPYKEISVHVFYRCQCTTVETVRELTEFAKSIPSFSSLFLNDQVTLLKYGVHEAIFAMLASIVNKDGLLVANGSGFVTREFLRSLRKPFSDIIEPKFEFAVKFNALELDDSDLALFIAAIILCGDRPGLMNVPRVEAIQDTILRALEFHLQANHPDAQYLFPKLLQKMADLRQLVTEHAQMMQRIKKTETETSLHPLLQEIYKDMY
Sequence of Peroxisome proliferator-activated receptor gamma (Homo sapiens) (P37231 whole entry, looked up, the tested form may be a part): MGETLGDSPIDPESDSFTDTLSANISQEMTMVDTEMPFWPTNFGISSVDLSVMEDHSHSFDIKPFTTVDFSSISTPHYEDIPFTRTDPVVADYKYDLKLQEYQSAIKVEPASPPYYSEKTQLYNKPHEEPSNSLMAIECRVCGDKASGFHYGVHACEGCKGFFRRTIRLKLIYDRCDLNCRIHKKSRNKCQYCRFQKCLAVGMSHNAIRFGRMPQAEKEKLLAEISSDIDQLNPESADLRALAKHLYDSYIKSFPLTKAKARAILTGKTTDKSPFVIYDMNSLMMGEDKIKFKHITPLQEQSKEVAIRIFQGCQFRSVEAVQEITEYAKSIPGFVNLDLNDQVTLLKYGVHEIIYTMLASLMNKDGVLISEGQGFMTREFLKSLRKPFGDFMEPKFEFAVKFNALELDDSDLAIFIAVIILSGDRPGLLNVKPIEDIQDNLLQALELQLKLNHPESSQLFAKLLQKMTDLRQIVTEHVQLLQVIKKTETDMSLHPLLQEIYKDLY
Sequence of Estrogen receptor beta (Homo sapiens) (Q92731 whole entry, looked up, the tested form may be a part): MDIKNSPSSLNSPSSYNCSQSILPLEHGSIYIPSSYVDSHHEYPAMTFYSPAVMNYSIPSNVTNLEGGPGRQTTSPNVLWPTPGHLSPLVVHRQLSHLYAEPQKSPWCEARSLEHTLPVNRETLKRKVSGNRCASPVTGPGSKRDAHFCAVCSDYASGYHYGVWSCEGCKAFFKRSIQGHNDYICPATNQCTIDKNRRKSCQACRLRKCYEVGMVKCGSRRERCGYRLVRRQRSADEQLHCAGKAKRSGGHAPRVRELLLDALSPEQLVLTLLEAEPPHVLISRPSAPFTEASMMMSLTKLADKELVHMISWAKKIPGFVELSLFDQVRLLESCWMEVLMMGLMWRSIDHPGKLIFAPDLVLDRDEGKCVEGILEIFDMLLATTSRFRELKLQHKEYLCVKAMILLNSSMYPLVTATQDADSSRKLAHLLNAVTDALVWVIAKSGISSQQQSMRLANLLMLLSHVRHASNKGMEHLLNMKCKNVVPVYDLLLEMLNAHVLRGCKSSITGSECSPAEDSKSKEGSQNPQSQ
Sequence of Estrogen-related receptor gamma (Homo sapiens) (P62508 whole entry, looked up, the tested form may be a part): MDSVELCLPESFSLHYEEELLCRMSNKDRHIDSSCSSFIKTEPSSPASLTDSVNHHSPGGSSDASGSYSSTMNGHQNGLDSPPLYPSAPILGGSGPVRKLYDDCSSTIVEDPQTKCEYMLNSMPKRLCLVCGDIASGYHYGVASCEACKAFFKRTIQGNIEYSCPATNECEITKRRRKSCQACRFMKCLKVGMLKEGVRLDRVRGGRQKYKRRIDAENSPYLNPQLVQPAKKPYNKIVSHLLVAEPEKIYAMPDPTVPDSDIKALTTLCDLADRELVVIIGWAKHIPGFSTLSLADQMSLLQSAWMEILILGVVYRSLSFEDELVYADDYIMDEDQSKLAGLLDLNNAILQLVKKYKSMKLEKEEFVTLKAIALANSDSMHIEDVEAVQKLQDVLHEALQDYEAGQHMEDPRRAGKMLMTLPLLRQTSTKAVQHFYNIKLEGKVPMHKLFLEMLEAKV

Cc1cc(C)c(S(=O)(=O)O)cc1N=Nc1cc(S(=O)(=O)O)c2ccccc2c1O
active: [1] 42.4 µM
inactive: [2] | [3] | [4] | [5] | [6] | [7] | [8]

F[B-](F)(F)F
inactive: [1] | [9] | [4] | [5] | [6] | [7] | [8]

CC=CC(=O)O
inactive: [10] | [11]

NC(=O)c1ccc([N+](=O)[O-])cc1Cl
inactive: [9] | [12]

Nc1ccc(S(=O)(=O)Nc2cnc3ccccc3n2)cc1
inactive: [1] | [2] | [3] | [4] | [5] | [6]

CC1(C)S[C@@H]2[C@H](NC(=O)[C@H](N)c3ccccc3)C(=O)N2[C@H]1C(=O)O
inactive: [1]

NC(=O)c1ccc(N)cc1
inactive: [13] | [10]

Cc1cc2nc3c(=O)[nH]c(=O)nc-3n(C[C@H](O)[C@H](O)[C@H](O)CO)c2cc1C
active: [2] 11.8 µM | [3] 24.1 µM | [4] 11 µM
inactive: [12] | [8]

[O-][n+]1ccc(Cl)cc1
inactive: [12]

CCOC(=O)CC(=O)OCC
inactive: [9] | [12] | [11] | [4] | [7]

CCCCOC(=O)COc1ccc(Cl)cc1Cl
inactive: [4] | [5] | [6] | [7] | [8]

COC(=O)c1ccccc1
inactive: [1] | [9] | [14]

C[C@H]1C[C@H]2[C@@H]3CCC4=CC(=O)C=C[C@]4(C)[C@@]3(F)[C@@H](O)C[C@]2(C)[C@@]1(O)C(=O)CO
active: [1] 44.6 µM

Nc1nnc(-c2ccc([N+](=O)[O-])o2)o1
inactive: [13]

CCOC(=O)c1ccccc1
inactive: [13] | [10] | [14] | [2] | [3] | [4] | [5] | [6] | [7] | [8]

CCCCC(CC)COC(=O)CS (configuration not stated)
inactive: [10]
active: [4] 16 µM

CCCC(=O)OC/C=C(\C)CCC=C(C)C
inactive: [13]

O=S(=O)(O)c1cccc2ccccc12
inactive: [10] | [14] | [5] | [7] | [8]

CN1CCCC1
inactive: [13] | [10] | [12] | [11]

CC(=O)OC(C)(C)Cc1ccccc1
inactive: [12] | [7] | [8]

c1cc(N(CC2CO2)CC2CO2)ccc1Cc1ccc(N(CC2CO2)CC2CO2)cc1 (configuration not stated)
inactive: [13] | [9] | [12]

C=C(C)C(=O)OCCCCCC
inactive: [13] | [10]

C=C(C)C(=O)OCC1CCCO1 (configuration not stated)
inactive: [12]

CN(C)Cc1cc(C(C)(C)C)c(O)c(C(C)(C)C)c1
active: [16] 1.56 µM | [17] 5.92 µM | [18] 0.15 µM | [19] 28.7 µM
inactive: [9] | [10] | [14] | [15] | [16] | [17] | [18] | [19]

O=C(O)/C=C\C(=O)O
inactive: [9] | [10] | [2] | [3] | [4] | [7] | [20]

CC(=O)c1nccs1
inactive: [9]
active: [13] 4.94 µM

C=CCOC(=O)C(=C)C
inactive: [10] | [14] | [11]

C/C=C(\C)C(=O)OCC/C=C\CC
inactive: [12]

O=C1NC(=O)[C@@H]2CC=CC[C@H]12
inactive: [12] | [14]
